TEAD-YAP block – TEAD-YAP interaction inhibition | HEK-TIYL cells, TEAD-Gal4/YAP UAS-luciferase luminescence | inhibition, % at 9.12 µM | 640,000 tested, 1.4% active | AID 1259422; in the data active means inhibition above about 32%;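 further: 0% = median of test compound wells and 100% = reference inhibitor wells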
FBW7 act – activators of human E3 ligase FBW7; Q969H0; AlphaScreen FBW7–phospho-cyclin E peptide binding, activator screen; normalized activity (activation), % at 26.1 µM; 650,000 tested, 0.13% active; AID 1259310; in the data active means normalized activity above about 1.9%;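 further: purified mutant Fbw7 with reduced substrate affinity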
Target sequence (Q969H0 whole entry, looked up): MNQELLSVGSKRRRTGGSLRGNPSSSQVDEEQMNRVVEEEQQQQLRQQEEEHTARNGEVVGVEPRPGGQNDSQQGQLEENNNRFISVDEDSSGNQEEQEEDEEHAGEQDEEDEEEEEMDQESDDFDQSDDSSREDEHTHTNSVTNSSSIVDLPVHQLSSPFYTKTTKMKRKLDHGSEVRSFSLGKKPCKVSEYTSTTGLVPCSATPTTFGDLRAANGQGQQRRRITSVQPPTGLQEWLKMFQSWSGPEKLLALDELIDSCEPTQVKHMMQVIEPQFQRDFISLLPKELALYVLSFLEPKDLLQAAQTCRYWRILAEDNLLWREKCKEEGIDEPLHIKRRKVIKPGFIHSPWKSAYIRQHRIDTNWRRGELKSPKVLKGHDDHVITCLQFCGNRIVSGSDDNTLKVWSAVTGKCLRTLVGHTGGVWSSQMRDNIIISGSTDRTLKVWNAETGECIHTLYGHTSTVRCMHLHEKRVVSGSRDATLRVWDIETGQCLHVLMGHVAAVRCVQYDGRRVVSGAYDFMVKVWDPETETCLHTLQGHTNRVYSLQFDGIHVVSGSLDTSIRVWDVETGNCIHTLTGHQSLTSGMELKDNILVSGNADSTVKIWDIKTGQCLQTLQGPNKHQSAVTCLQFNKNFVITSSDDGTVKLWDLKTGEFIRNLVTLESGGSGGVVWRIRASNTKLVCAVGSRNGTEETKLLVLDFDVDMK
MITF primary – blocks human microphthalmia-associated transcription factor | O75030 | AlphaScreen MITF homodimerization, bead proximity signal | inhibition, % at 2.6 µM | 650,000 tested, 0.91% active | AID 1259374; in the data active means inhibition above about 50%;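 further: 0% = vehicle wells with protein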
GPR151 activ – activators of human GPR151 | activation, % at 11.2 µM | PathHunter beta-arrestin GPR151 cells, luminescence | Q8TDV0 | 650,000 tested, 1% active; in the data active means activation above about 4.9%;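 further: 0% = median of compound wells and 100% = cells with positive control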
An asterisk follows results filed as active. Sampled rows, rich in hits. Any-hit rate of the full collection: about 3.5%.

SMILES	TEAD-YAP block	FBW7 act	MITF primary	GPR151 activ
Cc1ccccc1OCc1nc2ccc(-c3cn[nH]c3C)cc2c(=O)[nH]1	48*	0	6	0
COc1cc(Nc2ccnc(Nc3ccc(-n4ccnc4)cc3)n2)cc(OC)c1OC	51*	0	9	3
COc1ccc(CCNc2cc(N3CCN(C)CC3)ccc2[N+](=O)[O-])cc1OC	48*	0	-1	1
CCOCCn1cnc2sc(C(=O)Nc3cnc4ccccc4c3)c(C)c2c1=O	79*	0	14	1
Cc1cccc(NC(=O)/C(=C\c2ccco2)NC(=O)c2cccc([N+](=O)[O-])c2)c1	-5	0	4	-2
c1cnc(Nc2nc(NC3CC3)c3ncn(-c4ccsc4)c3n2)cn1	34*	0	11	1
COc1cccc(N2CCN(C(=O)c3ccc(CS(=O)c4ccc(C)cc4)o3)CC2)c1 (stereo unspecified)	63*	0	-6	0
COc1cc(CC(=O)N2CCc3nc(N4CCCC4)[nH]c(=O)c3C2)cc(OC)c1OC	3	0	5	0
O=C(COc1ccc(Br)cc1Cl)Nc1nccs1	92*	1	12	-8
Oc1c(C(c2ccncc2)N2CCOCC2)ccc2cccnc12 (stereo unspecified)	71*	0	90*	1
COc1ccc(/C=N/NC(=O)c2cc(-c3ccc(F)cc3)n[nH]2)cc1	7	0	5	1
CCc1cc2c(=O)c(-c3ccc4c(c3)OCCCO4)coc2cc1OC(C)C(=O)OC (stereo unspecified)	23	0	4	4
Cn1nccc1C(=O)Oc1cccc(/C=N/NC(=O)c2ccccc2O)c1	42*	0	6	-3
CC1(C)CC2CC(C)(CN2C(=O)COc2ncnc3ccccc23)C1 (stereo unspecified)	1	0	11	-1
COc1ccc(-c2nc3ccccc3s2)cc1OC(C)=O	58*	1	20	-3
O=C(Oc1c(-c2ccccc2)oc2ccccc2c1=O)c1cccnc1	0	0	17	-1
Cc1nc2ccccn2c1-c1csc(Nc2ccc(Cl)cc2)n1	44*	0	8	0
CCCNc1ccnc(Nc2ccccc2)n1	-31	0	13	1
COc1ccc(-n2ncc3c(NC(C)(C)C)ncnc32)cc1	36*	0	4	1
O=[N+]([O-])c1ccc(-n2cccc2C=NCCO)cc1	7	1	13	0
CN1CCN(C(c2cccnc2)c2ccc3cccnc3c2O)CC1 (stereo unspecified)	0	0	34	0
CCOC(=O)C(C#N)C(=O)c1ccc(F)c(F)c1 (stereo unspecified)	0	0	-5	-1
Fc1cc(-c2nc(Nc3cccc(Cn4ccnc4)c3)ncc2F)cc(N2CCOCC2)c1	94*	0	-2	-2
c1ccc(-c2ccc(N3CCCCCC3)nn2)cc1	93*	0	-2	-6
CCOc1cc(CN2CCN(Cc3cccc(OC)c3OC)CC2)ccc1OC	-7	0	11	1
SMILES	TEAD-YAP block	FBW7 act	MITF primary	GPR151 activ
CC1CCCCN1C(=O)CSc1nnc(-c2ccc3c(c2)OCO3)o1 (stereo unspecified)	-3	0	3	3
COCCNc1ccc2ncc(-c3ccc4c(c3)OCO4)n2n1	39*	0	4	2
CN1CCN(Cc2nc(-c3ccc(F)cc3)cs2)CC1CCO (stereo unspecified)	-4	0	9	-3
Cc1nc(N2CCCc3ccccc32)c2cc(C)sc2n1	46*	0	-13	0
CCOC(=O)c1sc2ncnc(Nc3ccc(C)cc3Br)c2c1C	59*	0	3	0
COc1cc(CCC(=O)N2CCCCC2c2nc3cc(C)c(C)cc3[nH]2)on1 (stereo unspecified)	41*	0	-1	-1
O=C(O)CCN1C(=O)/C(=C/C=C/c2ccco2)SC1=S	23	-2	20	0
CCOCCOC(=O)c1ccc(NC(=O)COc2ccc(OC)cc2)cc1	9	-1	3	0
c1ccc(CNc2ccnc(Nc3ccc(N4CCOCC4)cc3)n2)cc1	41*	0	10	1
c1cc2c(cc1CN1CCCCC1)OCO2	0	0	1	1
COc1ccc(-c2csc(=Nc3ccccc3)n2CCCO)cc1OC	5	0	11	-1
COC(=O)c1ccc(CC2(C)C(=O)Nc3ccc(-c4cccnc4)cc32)o1 (stereo unspecified)	13	1	18	0
CC(=C\c1ccco1)/C=C1/SC(=S)N(CC(=O)O)C1=O	-5	-1	54*	0
CCCS(=O)(=O)N1CCN(Cc2ccc(OC)cc2)CC1	-6	0	47	2
COc1ccc(-c2cnn3c(N4CCC[C@H]4CO)ccnc23)cc1	57*	0	-5	0
Cc1c(C(=O)OCCOC(C)C)[nH]c2c1C(=O)CC(c1ccco1)C2 (stereo unspecified)	60*	0	5	0
COc1ccc(/C=N/NC(=O)COc2cc(C)ccc2C(C)C)cc1O	63*	0	1	1
C=CCNC(=O)c1ccccc1NC(=O)CN(c1cccc(F)c1)S(C)(=O)=O	1	0	3	0
Cc1ccc(Nc2nc(CSc3nnnn3-c3ccccc3)cs2)cc1	-2	0	12	1
O=C(N/N=C/c1ccc2ccccc2c1)c1ccc(O)cc1O	37*	0	-7	3
CC(C)(C)c1nnc(SCCc2ccccc2)n(N)c1=O	-2	0	12	0
CC(C)(C)c1ccc(C(=O)Nc2ccc(S(=O)(=O)N3CCCCC3c3cccnc3)cc2)cc1 (stereo unspecified)	43*	0	-8	-1
CNC(=O)c1ccncc1Nc1cc(Nc2ccc3c(c2)CC(=O)N3)ncc1C(F)(F)F	-7	0	2	3
C[C@@H]1NC(=O)[C@H]2CN(C(=O)c3ccc4ccccc4c3)CCN2C1=O	1	0	0	0
CC1=CC(=C2C(=O)NC(=S)NC2=O)C=C(C(F)(F)F)N1CCN(C)C	5	0	4	0
SMILES	TEAD-YAP block	FBW7 act	MITF primary	GPR151 activ
Cc1nnc(SCc2cnc(-c3ccc(C(C)C)cc3)s2)n1C	58*	0	9	1
CCNc1cc(N2CCN(CC)CC2)c2noc3c2c1C(=O)c1ccccc1-3	22	-1	61*	0
CCN1C(=O)C(=Cc2ccc(-c3ccc(C(C)=O)cc3)o2)C(=O)N(CC)C1=S	-7	0	78*	1
NC(=O)NN1C(=O)/C(=C/c2ccco2)SC1=S	-2	-1	69*	0
COc1ccc(CN2CCN(CCCc3ccccc3)C(CCO)C2)cc1OC (stereo unspecified)	2	0	7	0
Cc1cc(C=C2C(=O)N(C)C(=S)N(C)C2=O)c(C)n1-c1ccc(Cl)c(C(=O)O)c1	3	0	68*	-1
O=C(c1cn(-c2ccccc2)nc1-c1ccncc1)N1CCOCC1	-12	1	19	2
CN1CCC(=NNC(=O)c2cc(O)c(O)c(O)c2)CC1	-2	0	83*	0
Cc1[nH]c2ccccc2c1C(c1ccncc1)N1CCC(C)CC1 (stereo unspecified)	-2	0	-1	0
CC(=O)c1cccc(NC(=O)CN(c2ccccc2)S(C)(=O)=O)c1	8	1.9*	-19	-1
Clc1ccc(Nc2ncnc3sc4c(c23)CCCC4)cc1	-1	0	-6	2

Screening data: PubChem, The Scripps Research Institute Molecular Screening Center
